High-throughput results as filed in PubChem BioAssay.
GPR151 activ: activators of human GPR151, primary screen, cell-based, PathHunter beta-arrestin, luminescence; PathHunter beta-arrestin GPR151 cells; activation, % at 11.2 µM; hit rate 1% among 650,000; AID 1508602, 2020; in the data active means activation above about 4.9%
Target sequence (Q8TDV0 whole entry, looked up): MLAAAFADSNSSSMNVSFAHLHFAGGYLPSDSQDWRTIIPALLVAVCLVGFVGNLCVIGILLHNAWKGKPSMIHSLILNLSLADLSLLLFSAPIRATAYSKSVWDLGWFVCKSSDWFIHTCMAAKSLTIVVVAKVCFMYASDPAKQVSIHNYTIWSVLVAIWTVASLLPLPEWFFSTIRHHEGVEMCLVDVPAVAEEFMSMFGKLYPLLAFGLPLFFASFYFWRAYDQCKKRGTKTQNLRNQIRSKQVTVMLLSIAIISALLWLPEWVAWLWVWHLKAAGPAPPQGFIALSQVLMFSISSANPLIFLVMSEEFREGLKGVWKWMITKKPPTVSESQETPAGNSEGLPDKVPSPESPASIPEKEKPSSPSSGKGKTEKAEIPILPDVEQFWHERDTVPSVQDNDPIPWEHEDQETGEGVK
FBW7 activator: FBW7 E3 ligase activators, primary screen, biochemical, AlphaScreen, human. F-box/WD repeat-containing protein 7 (Homo sapiens), Q969H0. AlphaScreen FBW7–phospho-cyclin E peptide binding, activator screen. normalized activity (activation), % at 26.1 µM. hit rate 0.13% among 650,000. AID 1259310, 2017; in the data active means normalized activity above about 1.9%;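 further: purified mutant Fbw7 with reduced substrate affinity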
MITF primary: MITF inhibitors, primary screen, biochemical, AlphaScreen, human; Microphthalmia-associated transcription factor (Homo sapiens), O75030; AlphaScreen MITF homodimerization, bead proximity signal; inhibition, % at 2.6 µM; hit rate 0.91% among 650,000; AID 1259374, 2018; in the data active means inhibition above about 50%
TEAD-YAP block: TEAD-YAP interaction inhibition, primary screen, TEAD-YAP interaction inhibitor project, luminescence, HEK-TIYL cells. TEAD-Gal4/YAP UAS-luciferase luminescence. inhibition, % at 9.12 µM. hit rate 1.4% among 640,000. AID 1259422, 2018; in the data active means inhibition above about 32%
MITF confirm: MITF inhibitors, retest of hits, confirmation, biochemical, AlphaScreen, triplicate; shares compounds with MITF primary; AlphaScreen MITF homodimerization, biotin/His-MITF beads; inhibition, % at 2.6 µM; hit rate 16% among 4,700;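 active means inhibition above a cutoff derived from the DMSO control wells, cut at about 28% in these data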;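 further: inhibitors lower the bead chemiluminescence by keeping MITF from dimerizing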
AlphaScreen DR: AlphaScreen optical interference compounds, dose response, counter-screen, biochemical, HTS | shares compounds with MITF primary | AlphaScreen optical interference counterscreen, cell-free | IC50, µM | hit rate 6% among 480 | AID 1259373, 2018; call rule not given here
AlphaScreen intf2: AlphaScreen optical interference compounds, counter-screen for MITF inhibitor project, biochemical, triplicate | shares compounds with MITF primary | LysRS AlphaScreen counterscreen, signal interference | inhibition, % at 2.6 µM | hit rate 7.6% among 4,700 | AID 1259376, 2018;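 active means inhibition above a cutoff derived from the DMSO control wells, cut at about 30% in these data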
A number is an active result; 0 = inactive; - = not tested or not shown. Hits are enriched below; roughly 3.4% of the tested compounds scored in any of these assays.

SMILES | GPR151 activ | FBW7 activator | MITF primary | TEAD-YAP block | MITF confirm | AlphaScreen intf2 | others
O=C(Nc1ccc(Cl)c(Cl)c1)c1cc(S(=O)(=O)NCc2ccco2)ccc1F | 0 | 0 | 0 | 0 | - | -
Cc1ccc(OCCOCCN2CCOCC2)c(Br)c1 | 0 | 0 | 75 | 0 | 0 | 0
COc1ccc(NC(=O)Cn2c(-n3nc(C)cc3C)nc(C)cc2=O)cc1 | 0 | 0 | 0 | 0 | - | -
COC(=O)c1sc(SC)nc1Nc1ccnc(Nc2cc(OC)ccc2OC)c1 | 0 | 0 | 0 | 48 | - | -
COc1ccccc1C(=O)Nc1ccccc1-c1nnn(CC(N)=O)n1 | 0 | 0 | 93 | 0 | 0 | 0
Cc1ccc(-c2noc(C3CCCN(S(=O)(=O)c4ccc(C(C)(C)C)cc4)C3)n2)o1 (stereo not drawn) | 0 | 0 | 77 | 0 | 0 | 0
O=C(COc1ccc(Br)cc1Cl)Nc1ccc(F)c([N+](=O)[O-])c1 | 0 | 0 | 0 | 0 | - | -
COc1ccc(CN2CCN(C3CCCC3)CC2)c(OC)c1OC | 0 | 0 | 52 | 0 | 0 | 0
CC(C)C(NC(=O)c1ccccc1NC(=O)c1ccccc1)C(=O)N1CCCCC1 (stereo not drawn) | 0 | 0 | 0 | 0 | - | -
COc1ccc(CN2CCN(Cc3cccc([N+](=O)[O-])c3)CC2)cc1OCc1ccccc1 | 0 | 0 | 69 | 0 | 0 | 0
CCOC(=O)c1sc(NC(=O)c2cc(Cl)ccc2[N+](=O)[O-])nc1-c1ccccc1 | 0 | 0 | 0 | 0 | - | -
CC1CCCCC1NS(=O)(=O)c1ccc(F)c(C(=O)Nc2ccc(Cl)c(Cl)c2)c1 (stereo not drawn) | 0 | 0 | 0 | 0 | - | -
O=C(NCCC1=CCCCC1)c1ccc(Br)s1 | 0 | 0 | 0 | 0 | - | -
O=C(CN1CCCC1)Nc1c2c(nc3ccccc13)N(c1ccccc1)CC2 | 0 | 0 | 71.8 | 0 | 0 | 0
CCOc1ccccc1OCCN1CCN(Cc2ccccc2)CC1 | 0 | 0 | 64.0 | 0 | 0 | 0
Cc1nnc(CNC(=O)c2ccc(-n3cccc3)cc2)o1 | 0 | 0 | 55 | 0 | 55 | 0 | AlphaScreen DR=0
COc1cc(CN2CCN(S(=O)(=O)c3ccc(NC(C)=O)cc3)CC2)ccc1OCc1ccccc1 | 0 | 0 | 0 | 0 | - | -
O=C1C=C(N2CCCC2)C(=O)N1c1ccc(Cl)cc1 | 0 | 0 | 0 | 0 | - | -
FC(F)(F)c1ccccc1CN1CCN(c2ncccn2)CC1 | 0 | 0 | 51 | 0 | 0 | 0
COc1cc(C=C(C#N)C#N)ccc1OC(=O)c1cccs1 | 0 | 0 | 0 | 0 | - | -
C=C1C(C(=O)NCc2ccco2)C1C(=O)NCc1ccco1 (stereo not drawn) | 0 | 0 | 63.2 | 0 | 67.2 | 0 | AlphaScreen DR=0
O=C(c1ccccc1F)N1CCN(Cc2ccncc2)CC1 | 0 | 0 | 73.3 | 0 | 0 | 0
Cc1[nH]c(=O)[nH]c1C(=O)CCCCC(=O)OCC(=O)Nc1ccccn1 | 0 | 0 | 116 | 0 | 118 | 97
COc1cccc(CN2CCN(Cc3cc(OC)cc(OC)c3)CC2)c1 | 0 | 0 | 80.0 | 0 | 0 | 0
CC(C)(C)C1CCC(=NNC(=O)c2ccc(NS(=O)(=O)c3cccs3)cc2)CC1 (stereo not drawn) | 0 | 0 | 0 | 0 | - | -
SMILES | GPR151 activ | FBW7 activator | MITF primary | TEAD-YAP block | MITF confirm | AlphaScreen intf2 | others
Cc1ccc(C(=O)NNC(=O)CC#N)cc1 | 0 | 0 | 0 | 0 | - | -
C#C[C@]1(O)CC[C@H]2[C@@H]3CCc4cc(O)ccc4[C@H]3CCC21C (stereo partly drawn) | 0 | 0 | 0 | 0 | - | -
CC(C)N(CCNc1nc(NC2CCN(Cc3ccccc3)CC2)nc2c1ncn2C1CCCCC1)C(C)C | 0 | 0 | 58 | 0 | 0 | 0
CC1Sc2ccccc2N(CC(=O)N2CCCC2)C1=O (stereo not drawn) | 0 | 0 | 0 | 0 | - | -
COc1ccc(CCNc2nc(N3CCN(c4ccccn4)CC3)nc3c2ncn3-c2ccsc2)cc1 | 0 | 0 | 0 | 0 | - | -
CC(C)CC(c1nnnn1C1CCCCC1)N1CCN(C(=O)c2ccco2)CC1 (stereo not drawn) | 0 | 0 | 0 | 0 | - | -
Cc1ccc(S(=O)(=O)N2CCN(C3CCCCC3)CC2)cc1 | 0 | 0 | 0 | 0 | - | -
CC(C(O)c1ccccc1)N(C)CC(=O)Nc1c2c(nc3ccccc13)N(C)CC2 (stereo not drawn) | 0 | 0 | 66.6 | 0 | 0 | 0
O=C(c1cccc2ccccc12)N1CCN(Cc2nc3ccccc3[nH]2)CC1 | 0 | 0 | 59 | 0 | 0 | 0
COc1ccc(CN2CCCCC2)cc1OC | 0 | 0 | 0 | 0 | - | -
CC(=O)Nc1ccc(CN2CCN(Cc3ccccc3F)C(CCO)C2)cc1 (stereo not drawn) | 0 | 0 | 0 | 0 | - | -
NC(=O)c1ccc(N=Cc2cc3c(cc2[N+](=O)[O-])OCO3)cc1 | 0 | 0 | 58.0 | 0 | 75.9 | 0 | AlphaScreen DR=0
Cc1ccc(-c2cc(C(=O)Nc3nnc(C)s3)c3ccccc3n2)s1 | 0 | 0 | 65 | 0 | 0 | 0
O=C(CN1CCCCC1)Nc1c2c(nc3c1CCC3)CCCC2 | 0 | 0 | 71.3 | 0 | 0 | 0
Fc1ccc(CN2CCC(N3CCN(c4ccccc4)CC3)CC2)cc1 | 0 | 0 | 53 | 0 | 0 | 0
Cc1ccccc1CN1CCN(Cc2ccncc2)CC1 | 0 | 0 | 60 | 0 | 0 | 0
COc1ccc(C(=O)Nc2nc(-c3ccc(C(C)C)cc3)cs2)cc1 | 0 | 0 | 0 | 0 | - | -
O=c1[nH]c(NN2CCOCC2)nnc1Cc1ccc(Cl)cc1 | 0 | 0 | 0 | 0 | - | -
COc1cccc(CN2CCN(Cc3cccnc3)CC2)c1OC | 0 | 0 | 76.4 | 0 | 0 | 0
COC(=O)c1ccccc1NC(=O)N1CCCC(N2CCOCC2)C1 (stereo not drawn) | 0 | 0 | 0 | 0 | - | -
Cc1ccc(Nc2ncnc3c2c(-c2ccccc2)cn3-c2ccccc2)cc1 | 0 | 0 | 0 | 0 | - | -
COc1cccc(NC(=O)CSc2nnc(-c3cccnc3)n2-c2ccccc2C)c1 | 0 | 0 | 0 | 0 | - | -
CC(C)Sc1ccc(-c2ccccc2C=O)cn1 | 0 | 0 | 113.7 | 0 | 0 | 0
CCOc1ccccc1NC(=O)CSc1nnc(-c2ccc(Cl)cc2)n1N | 0 | 0 | 0 | 0 | - | -
